Reference: the supplement of paper PMC7156485

Experiments:
Conditions in all cases: concentration: 10 µM; 24 h
HCC1569 [1] = test: cell number relative to DMSO (% of DMSO); higher = more cells (less growth inhibition / toxicity)
In short: (§1)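 Cells were seeded at 800 per well in 384-well plates with RPMI containing 10% FBS; both HCC1569 and TDF lines were used. Compounds were added at 10 µM for 24 h at 37 °C, in triplicate, before fixation in 3.7% formaldehyde and staining with a rabbit anti-H1.0 antibody, an AlexaFluor 647 secondary and DAPI. H1.0 nuclear intensity or cell number is reported as percent of the plate control using the median of replicates, and HCC1569 values were smoothed for positional effects.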

TDF [2] = test: as above
In short: as §1

TDF [3] = test: H1.0 immunofluorescence intensity relative to DMSO (% of DMSO); higher = stronger H1.0 induction, active = 120 or more
In short: as §1

HCC1569 [4] = test: H1.0 immunofluorescence intensity relative to DMSO (% of DMSO); higher = stronger H1.0 induction, active = 140 or more
In short: as §1
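For H1.0 immunofluorescence intensity relative to DMSO in this document: TDF is a line of transformed human dermal fibroblasts of mesenchymal origin.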
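For cell number relative to DMSO in this document: TDF denotes transformed human dermal fibroblasts of mesenchymal origin.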

Compound	cell number (HCC1569 [1])	cell number (TDF [2])	H1.0 immunofluorescence intensity (TDF [3])	H1.0 immunofluorescence intensity (HCC1569 [4])
O=C1C=C2C=CC3CC2(O1)C1CCCCN31 (configuration not stated) [Securinine]	87.8	76.4	102 (inactive)	99.9 (inactive)
COC(=O)CC(O)(CCC(C)(C)O)C(=O)OC1C(OC)=CC23CCCN2CCc2cc4c(cc2C13)OCO4 (configuration not stated) [Harringtonine]	56.5	29.9	107 (inactive)	90 (inactive)
O=C(O)c1cc[c]([Hg][Cl])cc1 [4-Chloromercuribenzoic acid]	102	111	91.8 (inactive)	92.6 (inactive)
C=C1C(C)C2C(Cc3ccccc3)NC(=O)C23C(OC(C)=O)C=CC(C)(O)C(=O)C(C)CC=CC3C1O (configuration not stated) [Cytochalasin D]	69.1	45.1	212 (active)	204 (active)
Cl.NCC(O)c1ccc(O)cc1 (racemic)	99.3	106	93.6 (inactive)	93.1 (inactive)
CCCN(CCC)CCc1c[nH]c2ccc(C(N)=O)cc12.O=C(O)C=CC(=O)O [N,N-Dipropyl-5-carboxamidotryptamine maleate]	99.4	104	97 (inactive)	98.9 (inactive)
C[N+]1(C)C2CC(OC(=O)C(CO)c3ccccc3)CC1C1OC12.O=[N+]([O-])[O-] (single isomer, unassigned; (-)) [(-)-Scopolamine methyl nitrate]	99.7	98.7	93.1 (inactive)	106 (inactive)
COc1ccc(CCN2CCC(Nc3nc4ccccc4n3Cc3ccc(F)cc3)CC2)cc1 [Astemizole]	88.6	89	109 (inactive)	143 (active)
